13 sequences from publication PMC8384837, “Expanding the binding specificity for RNA recognition by a PUF domain” can be followed below.

What all share (assay): yeast three-hybrid, YBZ-1, SC-Leu-His + 0.5 mM 3-AT, 4 days
Details in all cases: tags: N-Gal4 AD-HA kept; label: inside an RPR1-promoter hybrid RNA with tandem MS2 sites; ssRNA

One assay addresses PUM1 PUF domain R5-NPI (Homo sapiens, UniProt Q14671 828-1176, C1007N;R1008P;Q1011I). The procedure, abridged:
(§1)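 Each repeat of the Pumilio-1 PUF domain was randomized at its three base-contacting residues, and these libraries were co-expressed from a centromeric plasmid with matching RNA elements in strain YBZ-1. After four days on SC-Leu (input) or SC-Leu-His + 0.5 mM 3-AT (selection), the repeat regions were PCR-amplified and Illumina-sequenced. The interaction score compares variant frequency between input and selection as a log change, computed in log2 with a pseudocount of 1 for absent variants.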

Another assay concerns the target PUM1 PUF domain R5-KGC (Homo sapiens, UniProt Q14671 828-1176, C1007K;R1008G;Q1011C). The procedure, abridged:
as §1

Another assay concerns the target PUM1 PUF domain R5-RPN (Homo sapiens, UniProt Q14671 828-1176, C1007R;R1008P;Q1011N). The procedure, abridged: as §1
In the next assay the target is PUM1 PUF domain R5-KTS (Homo sapiens, UniProt Q14671 828-1176, C1007K;R1008T;Q1011S). The procedure, abridged:
as §1

The next assay has as its target PUM1 PUF domain R4-VPT (Homo sapiens, UniProt Q14671 828-1176, N971V;H972P;Q975T). The procedure, abridged:
as §1

A further assay concerns the target PUM1 PUF domain R4-PHV (Homo sapiens, UniProt Q14671 828-1176, N971P;Q975V). The procedure, abridged: as §1
The target of the next assay is PUM1 PUF domain R3-SPR (Homo sapiens, UniProt Q14671 828-1176, C935S;R936P;Q939R). The procedure, abridged:
as §1

For another assay, the target named is PUM1 PUF domain R1-KSR (Homo sapiens, UniProt Q14671 828-1176, S863K;R864S;Q867R). The procedure, abridged:
as §1

A further assay concerns the target PUM1 PUF domain R1-RAV (Homo sapiens, UniProt Q14671 828-1176, S863R;R864A;Q867V). The procedure, abridged:
as §1

The next assay has as its target PUM1 PUF domain R1-GWR (Homo sapiens, UniProt Q14671 828-1176, S863G;R864W;Q867R). The procedure, abridged:
as §1

The target of the next assay is PUM1 PUF domain R5-SAS (Homo sapiens, UniProt Q14671 828-1176, C1007S;R1008A;Q1011S). The procedure, abridged: as §1
A further assay deals with PUM1 PUF domain R3-RMR (Homo sapiens, UniProt Q14671 828-1176, C935R;R936M;Q939R). The procedure, abridged:
as §1

The target of a further assay is PUM1 PUF domain R3-LYV (Homo sapiens, UniProt Q14671 828-1176, C935L;R936Y;Q939V). The procedure, abridged:
as §1

For another assay, the target named is T1, PUM1 PUF domain R6-VFR (Homo sapiens, UniProt Q14671 828-1176, N1043V;Y1044F;Q1047R).
T1 sequence: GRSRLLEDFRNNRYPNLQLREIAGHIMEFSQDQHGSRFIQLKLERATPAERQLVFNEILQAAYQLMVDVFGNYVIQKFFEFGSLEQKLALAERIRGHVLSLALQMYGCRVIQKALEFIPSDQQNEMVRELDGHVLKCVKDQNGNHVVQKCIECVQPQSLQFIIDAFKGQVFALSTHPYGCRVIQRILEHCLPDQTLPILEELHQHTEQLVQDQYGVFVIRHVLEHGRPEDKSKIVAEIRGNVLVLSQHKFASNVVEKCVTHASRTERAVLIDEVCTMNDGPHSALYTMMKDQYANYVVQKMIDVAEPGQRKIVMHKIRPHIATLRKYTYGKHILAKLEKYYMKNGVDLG
The procedure, abridged: as §1

The next assay has as its target PUM1 PUF domain R3-SQE (Homo sapiens, UniProt Q14671 828-1176, C935S;R936Q;Q939E). The procedure, abridged:
as §1

Another assay concerns the target PUM1 PUF domain R3-DYI (Homo sapiens, UniProt Q14671 828-1176, C935D;R936Y;Q939I). The procedure, abridged:
as §1

The next assay has as its target PUM1 PUF domain R3-NSL (Homo sapiens, UniProt Q14671 828-1176, C935N;R936S;Q939L). The procedure, abridged:
as §1

For a further assay, the target named is PUM1 PUF domain R7-GWD (Homo sapiens, UniProt Q14671 828-1176, S1079G;N1080W;E1083D). The procedure, abridged:
as §1

For a further assay, the target named is PUM1 PUF domain R7-SRK (Homo sapiens, UniProt Q14671 828-1176, N1080R;E1083K). The procedure, abridged:
as §1

A further assay deals with PUM1 PUF domain R7-SHP (Homo sapiens, UniProt Q14671 828-1176, N1080H;E1083P). The procedure, abridged:
as §1

Sequence of PUM1 PUF domain R3-LYV (Q14671 828-1176 C935L/R936Y/Q939V): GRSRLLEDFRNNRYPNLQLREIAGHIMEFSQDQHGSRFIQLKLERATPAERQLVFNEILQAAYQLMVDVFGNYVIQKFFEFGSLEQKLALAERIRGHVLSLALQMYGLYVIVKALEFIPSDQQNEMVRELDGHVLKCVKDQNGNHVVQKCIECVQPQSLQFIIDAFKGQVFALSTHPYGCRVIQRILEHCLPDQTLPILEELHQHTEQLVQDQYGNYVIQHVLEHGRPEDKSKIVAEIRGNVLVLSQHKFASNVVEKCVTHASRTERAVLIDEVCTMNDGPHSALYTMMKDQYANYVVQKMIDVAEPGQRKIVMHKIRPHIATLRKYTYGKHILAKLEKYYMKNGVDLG
Sequence of PUM1 PUF domain R5-KTS (Q14671 828-1176 C1007K/R1008T/Q1011S): as the sequence (Q14671 828-1176 C935L/R936Y/Q939V) above, with L108C, Y109R, V112Q, C180K, R181T, Q184S counted along it
Sequence of PUM1 PUF domain R5-KGC (Q14671 828-1176 C1007K/R1008G/Q1011C): as the sequence (Q14671 828-1176 C935L/R936Y/Q939V) above, with L108C, Y109R, V112Q, C180K, R181G, Q184C counted along it
Sequence of PUM1 PUF domain R1-GWR (Q14671 828-1176 S863G/R864W/Q867R): as the sequence (Q14671 828-1176 C935L/R936Y/Q939V) above, with S36G, R37W, Q40R, L108C, Y109R, V112Q counted along it
Sequence of PUM1 PUF domain R3-RMR (Q14671 828-1176 C935R/R936M/Q939R): as the sequence (Q14671 828-1176 C935L/R936Y/Q939V) above, with L108R, Y109M, V112R counted along it
Sequence of PUM1 PUF domain R1-RAV (Q14671 828-1176 S863R/R864A/Q867V): as the sequence (Q14671 828-1176 C935L/R936Y/Q939V) above, with S36R, R37A, Q40V, L108C, Y109R, V112Q counted along it
Sequence of PUM1 PUF domain R7-SHP (Q14671 828-1176 N1080H/E1083P): as the sequence (Q14671 828-1176 C935L/R936Y/Q939V) above, with L108C, Y109R, V112Q, N253H, E256P counted along it
Sequence of PUM1 PUF domain R7-GWD (Q14671 828-1176 S1079G/N1080W/E1083D): as the sequence (Q14671 828-1176 C935L/R936Y/Q939V) above, with L108C, Y109R, V112Q, S252G, N253W, E256D counted along it
Sequence of PUM1 PUF domain R5-RPN (Q14671 828-1176 C1007R/R1008P/Q1011N): as the sequence (Q14671 828-1176 C935L/R936Y/Q939V) above, with L108C, Y109R, V112Q, C180R, R181P, Q184N counted along it
Sequence of PUM1 PUF domain R3-NSL (Q14671 828-1176 C935N/R936S/Q939L): as the sequence (Q14671 828-1176 C935L/R936Y/Q939V) above, with L108N, Y109S, V112L counted along it

For the sequence “GGCUAGAACUAGUGGAUCCCCCGGCGCCCGGCGGCUCGAGCCCGGGUAAGUGUUAAUAGUCUGCAUGCCGCCGGGCGCCAUGCCUGCAGGUCGACUCUAGAAAACAUG”, the binding signal was 2.85 log2 enrichment (interaction score) with PUM1 PUF domain R5-NPI, 3.36 log2 enrichment (interaction score) in the assay with PUM1 PUF domain R5-KGC, 3.03 log2 enrichment (interaction score) in the assay with PUM1 PUF domain R5-RPN and 1.52 log2 enrichment (interaction score) with PUM1 PUF domain R5-KTS.

As for “GGCUAGAACUAGUGGAUCCCCCGGCGCCCGGCGGCUCGAGCCCGGGUAAGUGUACAUAGUCUGCAUGCCGCCGGGCGCCAUGCCUGCAGGUCGACUCUAGAAAACAUG”, the binding signal is 0.61 log2 enrichment (interaction score) with PUM1 PUF domain R4-VPT and 4.96 log2 enrichment (interaction score) with PUM1 PUF domain R4-PHV.

“GGCUAGAACUAGUGGAUCCCCCGGCGCCCGGCGGCUCGAGCCCGGGUAAGUGUAACUAGUCUGCAUGCCGCCGGGCGCCAUGCCUGCAGGUCGACUCUAGAAAACAUG”: the binding signal in the assay with PUM1 PUF domain R3-SPR was 1.77 log2 enrichment (interaction score).

For the sequence “GGCUAGAACUAGUGGAUCCCCCGGCGCCCGGCGGCUCGAGCCCGGGUAAGUGUCAAUAGUCUGCAUGCCGCCGGGCGCCAUGCCUGCAGGUCGACUCUAGAAAACAUG”, the binding signal with PUM1 PUF domain R5-KTS was 2.89 log2 enrichment (interaction score).

On to “GGCUAGAACUAGUGGAUCCCCCGGCGCCCGGCGGCUCGAGCCCGGGUAAGUGUAAAUUGUCUGCAUGCCGCCGGGCGCCAUGCCUGCAGGUCGACUCUAGAAAACAUG”, for which the binding signal with PUM1 PUF domain R1-KSR is 5.58 log2 enrichment (interaction score); in the assay with PUM1 PUF domain R1-RAV, 2.63 log2 enrichment (interaction score); with PUM1 PUF domain R1-GWR, 4.28 log2 enrichment (interaction score).

Regarding “GGCUAGAACUAGUGGAUCCCCCGGCGCCCGGCGGCUCGAGCCCGGGUAAGUGUGAAUAGUCUGCAUGCCGCCGGGCGCCAUGCCUGCAGGUCGACUCUAGAAAACAUG”, in the assay with PUM1 PUF domain R5-SAS, the binding signal is 5.82 log2 enrichment (interaction score).

For the sequence “GGCUAGAACUAGUGGAUCCCCCGGCGCCCGGCGGCUCGAGCCCGGGUAAGUGUAAUUAGUCUGCAUGCCGCCGGGCGCCAUGCCUGCAGGUCGACUCUAGAAAACAUG”, the binding signal with PUM1 PUF domain R3-SPR was 3.06 log2 enrichment (interaction score); in the assay with PUM1 PUF domain R3-RMR, 4.19 log2 enrichment (interaction score); in the assay with PUM1 PUF domain R3-LYV, 5.79 log2 enrichment (interaction score).

Regarding “GGCUAGAACUAGUGGAUCCCCCGGCGCCCGGCGGCUCGAGCCCGGGUAAGUGUAUAUAGUCUGCAUGCCGCCGGGCGCCAUGCCUGCAGGUCGACUCUAGAAAACAUG”, the values for the binding signal with PUM1 PUF domain R4-VPT and with PUM1 PUF domain R4-PHV were 2.12 log2 enrichment (interaction score) and 7.14 log2 enrichment (interaction score), respectively.

On to “GGCUAGAACUAGUGGAUCCCCCGGCGCCCGGCGGCUCGAGCCCGGGUAAGUGCAAAUAGUCUGCAUGCCGCCGGGCGCCAUGCCUGCAGGUCGACUCUAGAAAACAUG”, for which, in the assay with PUM1 PUF domain R6-VFR, the binding signal was 1.27 log2 enrichment (interaction score).

For “GGCUAGAACUAGUGGAUCCCCCGGCGCCCGGCGGCUCGAGCCCGGGUAAGUGUAAGUAGUCUGCAUGCCGCCGGGCGCCAUGCCUGCAGGUCGACUCUAGAAAACAUG”, the binding signal in the assay with PUM1 PUF domain R3-SQE was 3.11 log2 enrichment (interaction score); with PUM1 PUF domain R3-SPR, 1.77 log2 enrichment (interaction score); with PUM1 PUF domain R3-RMR it was 1.31 log2 enrichment (interaction score); in the assay with PUM1 PUF domain R3-LYV, 4.97 log2 enrichment (interaction score).

On to “GGCUAGAACUAGUGGAUCCCCCGGCGCCCGGCGGCUCGAGCCCGGGUAAGUGUAAAUAGUCUGCAUGCCGCCGGGCGCCAUGCCUGCAGGUCGACUCUAGAAAACAUG”, for which the binding signal with PUM1 PUF domain R6-VFR was 4.2 log2 enrichment (interaction score); in the assay with PUM1 PUF domain R4-PHV, 4.46 log2 enrichment (interaction score); with PUM1 PUF domain R3-DYI, 5.38 log2 enrichment (interaction score); with PUM1 PUF domain R3-SPR, 0.25 log2 enrichment (interaction score); with PUM1 PUF domain R3-NSL, 2.4 log2 enrichment (interaction score); in the assay with PUM1 PUF domain R5-KGC, 1.52 log2 enrichment (interaction score). Also, the binding signal with PUM1 PUF domain R7-GWD is 2.68 log2 enrichment (interaction score); in the assay with PUM1 PUF domain R3-LYV, 4.4 log2 enrichment (interaction score).

As for “GGCUAGAACUAGUGGAUCCCCCGGCGCCCGGCGGCUCGAGCCCGGGUAAGUGUAAAUCGUCUGCAUGCCGCCGGGCGCCAUGCCUGCAGGUCGACUCUAGAAAACAUG”, the binding signal with PUM1 PUF domain R1-KSR was 5.1 log2 enrichment (interaction score); with PUM1 PUF domain R1-RAV it was 0.85 log2 enrichment (interaction score); with PUM1 PUF domain R1-GWR, 7.05 log2 enrichment (interaction score).

In the case of “GGCUAGAACUAGUGGAUCCCCCGGCGCCCGGCGGCUCGAGCCCGGGUAAGUCUAAAUAGUCUGCAUGCCGCCGGGCGCCAUGCCUGCAGGUCGACUCUAGAAAACAUG”, the figures for the binding signal in the assay with PUM1 PUF domain R7-SRK and with PUM1 PUF domain R7-SHP were 4.33 log2 enrichment (interaction score) and 3.63 log2 enrichment (interaction score), respectively.
